In PubChem BioAssay (Tox21):
Values joined by “and” are separate entries in the source; they are usually repeats but may differ in a detail not shown here. Equal entries are not always repeated. Results filed as inconclusive are left out. Unmarked numbers belong to inactive results. Active and inactive are the calls of the source. Calls come from the whole dose curve; as a rule, active = well fitted activation curve with a large enough effect in the repeat runs; inconclusive = weak or mixed curves; inactive = no such curve, though single readings can be large or run the other way.
% is set by controls: 0 for no effect and ±100 for the full control effect.

What follows are compounds tested against Nuclear receptor subfamily 1 group I member 2 (Rattus norvegicus) (UniProt Q9R1A7) (assay: Rat pregnane X receptor (rPXR) activation by small molecules, qHTS assay (AID 1346983; note: nearly all actives have a fitted effect of over 20% in size)). Settings: rPXR luciferase reporter cells, One-Glo luminescence, 24 h; max activation: hits give high values.
Sequence of Nuclear receptor subfamily 1 group I member 2 (Rattus norvegicus) (Q9R1A7 whole entry, looked up): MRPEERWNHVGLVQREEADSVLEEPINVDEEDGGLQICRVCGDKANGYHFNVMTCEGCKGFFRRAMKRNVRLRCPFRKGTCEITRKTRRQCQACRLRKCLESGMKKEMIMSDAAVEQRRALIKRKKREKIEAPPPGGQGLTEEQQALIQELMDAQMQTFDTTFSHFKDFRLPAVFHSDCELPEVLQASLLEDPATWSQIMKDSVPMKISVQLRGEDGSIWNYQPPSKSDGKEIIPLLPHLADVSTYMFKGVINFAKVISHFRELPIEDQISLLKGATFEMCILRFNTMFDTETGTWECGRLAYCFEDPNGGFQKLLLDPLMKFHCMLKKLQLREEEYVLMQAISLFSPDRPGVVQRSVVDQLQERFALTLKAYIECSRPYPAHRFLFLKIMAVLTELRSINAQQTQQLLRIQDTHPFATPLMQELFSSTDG
In short: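 Cell-based rPXR luciferase reporter assay, 2,000 cells per well, rested 5hr at 37 C before compound addition in DMSO, then 24 hr at 37 C. One-Glo reagent was added and luminescence read after 30 min at room temperature.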
For `NCCO/C=C/[C@H](N)C(=O)O`, the max activation was -1.97%. With `NC[C@@H]1CC[C@@H](N)[C@@H](O[C@H]2[C@H](O)[C@@H](O[C@H]3O[C@H](CO)[C@@H](O)[C@H](N)[C@H]3O)[C@H](N)C[C@@H]2N)O1` the max activation was -0.783%. With `OCCCNc1ccccc1` the max activation was -0.22%. Work on `Cc1c(O)c(=O)ccn1C` yielded a max activation of -3.64%. Work on `CCCCCCCCCCCCCCCC(=O)OC[C@H](COP(=O)([O-])OCC[N+](C)(C)C)OC(=O)CCCCCCCCCCCCCCC` yielded a max activation of 0.686%. `CN(C)CCc1c[nH]c2ccc(Cn3cncn3)cc12` was tested, and the max activation was -1.87%. `CC(=O)OCC1=C(C(=O)O)N2C(=O)[C@@H](NC(=O)Cc3ccccc3)[C@H]2SC1` was tested, and the max activation was -4.93%. For `O=C(O)COc1ccc(C(=O)c2cccs2)c(Cl)c1Cl`, the max activation was -1.39% and -4.28%. `NC(=O)[C@@H]1C[C@]2(NC(=O)NC2=O)c2cc(F)ccc2O1` showed a max activation of -1.76%.

Each compound was assayed against Nuclear receptor subfamily 1 group I member 2 (Homo sapiens) (UniProt O75469) (assay: CYP3A4 induction through human pregnane X receptor (PXR) by small molecules, qHTS assay (AID 1346984; note: nearly all actives have a fitted effect of over 40% in size; note: potency is the fitted concentration of half-maximal effect)). Settings: DPX-2 HepG2 PXR, CYP3A4-luciferin luminescence, 24 h; series mostly up to 46.1 µM; activation: at the top concentration.
In short: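 Cells (DPX-2; HepG2 with PXR element plus CYP3A4-promoter luciferase) settled 5hr, then were treated 24hr at 37C. A 3hr, 3uM-final Luciferin-IPA step preceded luminescence measurement with One-Glo.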
With `CO[C@H](C(=O)[C@@H](O)[C@@H](C)O)C1Cc2cc3cc(O[C@H]4C[C@@H](O[C@H]5C[C@@H](O)[C@H](O)[C@@H](C)O5)[C@@H](O)[C@@H](C)O4)c(C)c(O)c3c(O)c2C(=O)[C@H]1O[C@H]1C[C@@H](O[C@H]2C[C@@H](O[C@H]3C[C@](C)(O)[C@H](O)[C@@H](C)O3)[C@H](O)[C@@H](C)O2)[C@H](O)[C@@H](C)O1` (some centres undefined) the “activation” value was 11.9%. `CC(C)OC(=O)Nc1ccc2nc(-c3cscn3)[nH]c2c1` was tested, and the “activation” value was -7.22%. `C=C(Nc1ccc(OCC)cc1)Nc1ccc(OCC)cc1` was tested, and the Potency was “inactive”. For `Nc1nc(/C(=C/CC(=O)O)C(=O)N[C@@H]2C(=O)N3C(C(=O)O)=CCS[C@H]23)cs1`, the “activation” value was -2.99%. For `NC(N)=NCC1COC2(CCCCC2)O1` (centres undefined), the “activation” value was -11.2% [at 20.6 µM]. In the case of `CCCCCCOC(=O)c1cccnc1`, the “activation” value is reported as -2.55%. With `CC[C@H]1OC(=O)C[C@@H](O)[C@H](C)[C@@H](O[C@@H]2O[C@H](C)[C@@H](O)[C@H](N(C)C)[C@H]2O)[C@@H](CCN2C[C@H](C)C[C@H](C)C2)C[C@@H](C)C(=O)/C=C/C(C)=C/[C@@H]1CO[C@@H]1O[C@H](C)[C@@H](O)[C@@H](OC)[C@H]1OC` the “activation” value was 5.41%. With `C=N[C@@H](C(=O)N[C@@H]1C(=O)N2[C@@H]1SC(C)(C)[C@@H]2C(=O)O)c1ccccc1` the “activation” value was -9.85%. In the case of `CC(C)(COP(=O)(O)OP(=O)(O)OC[C@H]1O[C@@H](n2cnc3c(N)ncnc32)[C@H](O)[C@@H]1OP(=O)(O)O)C(O)C(=O)NCCC(=O)NCCS` (some centres undefined), the “activation” value is reported as -9.98%. In the case of `CO/N=C(\C(=O)N[C@@H]1C(=O)N2C(C(=O)O)=C(CSc3nc(C)c(CC(=O)O)s3)CS[C@H]12)c1csc(N)n1`, the “activation” value is reported as -0.378%. For `C=CCN1C(=O)C(CC(C)C)NC1=S` (centres undefined), the Potency was “inactive”. With `COc1ccc(/C=C/C(=O)O)cc1` the “activation” value was 3.54%. With `CCC1OC(=O)C[C@@H](O)[C@H](C)[C@@H](O[C@@H]2O[C@H](C)C[C@H](N(C)C)[C@H]2O)[C@@H](CC=O)C[C@@H](C)C(=O)/C=C/[C@]2(C)OC2C1C` (some centres undefined) the “activation” value was -0.278%. In the case of `CC(=O)Nc1ccc(OC(C)=O)cc1`, the “activation” value is reported as -5.05%. In the case of `O=C(O)[C@H]1CN(C/C=C/P(=O)(O)O)CCN1`, the “activation” value is reported as -16.1%. In the case of `CC1=C(/C=C/C(C)=C/C=C/C(C)=C/C=C/C=C(C)/C=C/C=C(C)/C=C/C2=C(C)CCCC2(C)C)C(C)(C)CCC1`, the “activation” value is reported as 29.1%. `COc1cc2c(cc1O)CCN[C@]21CS[C@@H]2c3c(OC(C)=O)c(C)c4c(c3[C@H](COC1=O)N1[C@@H]2[C@H]2c3c(cc(C)c(OC)c3O)C[C@@H]([C@@H]1O)N2C)OCO4` was tested, and the “activation” value was -16.3%. For `Cc1ccc(C(C)(C)c2ccc(C)cc2)cc1`, the “activation” value was 0.626%. With `Cc1cc(C(=O)NCCc2ccc(S(=O)(=O)NC(=O)NN3CCCCCC3)cc2)no1` the “activation” value was -7.07%. In the case of `C[Se]CC[C@H](N)C(=O)O`, the “activation” value is reported as -6%. In the case of `COC(=O)C(CN)c1c[nH]c2ccc(OC)cc12` (centres undefined), the “activation” value is reported as -8.83%. `O=C(O)CCCC/C=C(\c1ccccc1)c1cccnc1` was tested, and the “activation” value was -4.83%. With `O=C[C@H](O)[C@@H](O)[C@@H](O)[C@H](O)CO` the “activation” value was 8.94%. In the case of `Cc1cc(=O)c(C(=O)N[C@@H](C(=O)N[C@@H]2C(=O)N3C(C(=O)O)=C(CSc4nnnn4C)CS[C@H]23)c2ccc(O)cc2)c[nH]1`, the “activation” value is reported as -0.184%. With `COc1ccc(/C=N/NC(=O)c2ccncc2)c(C(=O)O)c1OC` the “activation” value was -27.8%. For `CC[C@@H](C)[C@H](N)C(=O)O`, the “activation” value was 1.72%. For `CCc1cn([C@H]2C[C@H](O)[C@@H](CO)O2)c(=O)[nH]c1=O`, the “activation” value was -4.58%. `CO/N=C(\C(=O)N[C@@H]1C(=O)N2C(C(=O)[O-])=C(C[n+]3cccc4c3CCC4)CS[C@H]12)c1csc(N)n1` was tested, and the “activation” value was -6.58%. For `C=C1[C@H](CO)[C@@H](O)C[C@@H]1n1cnc2c(=O)[nH]c(N)nc21`, the “activation” value was -4.69%. With `Cc1cc(CC(C)CC(C)(C)C)n(O)c(=O)c1` (centres undefined) (tested in a mixture with another compound) the “activation” value was -12.7%. With `CCN(CC)CC#CCOC(=O)C(O)(c1ccccc1)C1CCCCC1` (centres undefined) the Potency was 8.91 µM (active). With `NCCO/C=C/[C@H](N)C(=O)O` the “activation” value was -11.9%. In the case of `NC[C@@H]1CC[C@@H](N)[C@@H](O[C@H]2[C@H](O)[C@@H](O[C@H]3O[C@H](CO)[C@@H](O)[C@H](N)[C@H]3O)[C@H](N)C[C@@H]2N)O1`, the “activation” value is reported as 2.77%. `OCCCNc1ccccc1` was tested, and the “activation” value was -0.808%. For `Cc1c(O)c(=O)ccn1C`, the “activation” value was -5.7%. `CCCCCCCCCCCCCCCC(=O)OC[C@H](COP(=O)([O-])OCC[N+](C)(C)C)OC(=O)CCCCCCCCCCCCCCC` was tested, and the “activation” value was -9.51%. `CN(C)CCc1c[nH]c2ccc(Cn3cncn3)cc12` was tested, and the “activation” value was -3.7%. `CC(=O)OCC1=C(C(=O)O)N2C(=O)[C@@H](NC(=O)Cc3ccccc3)[C@H]2SC1` was tested, and the “activation” value was -3.75%. With `O=C(O)COc1ccc(C(=O)c2cccs2)c(Cl)c1Cl` the Potency was “inactive”. `NC(=O)[C@@H]1C[C@]2(NC(=O)NC2=O)c2cc(F)ccc2O1` was tested, and the “activation” value was 3.98%.
